Bioassay records (PubChem)
A selection: hits, their analogues and other compounds. The true share with any hit is near 1.7%.
ARNT TACC3 PPI = disruptors of ARNT/TACC3 protein interaction, primary screen, biochemical, AlphaScreen, single concentration. hit rate 0.66% among 390,000. AID 623870, 2012. Transforming acidic coiled-coil-containing protein 3 (Homo sapiens), Q9Y6A5. AlphaScreen His-ARNT PAS-B/GST-TACC3 binding, luminescence; TACC3 fragment carries E629A point mutation. inhibition, % at 9.99 µM;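 active = mean inhibition of replicates at least 50% and at least half of replicates each reaching 50%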;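 note: 0% = complete ARNT plus TACC3 wells and 100% = ARNT alone without TACC3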
aDG glyco act = activators of alpha-DG glycosylation, primary screen, uHTS, Pro5-aDG cells, AlphaScreen; activation, % at 10 µM; alpha-DG glycosylation AlphaScreen (IIH6); 0% Pro5, 100% B10-LARGE cell signal; hit rate 0.22% among 360,000;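 active = activation of at least 8% versus controls, or a plate z-score of at least 8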;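 note: Pro5 are CHO cells carrying HIG-tagged alpha-DG that lacks glycosylation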
H9c2 protect = cardioprotection against H2O2-induced cell death, primary screen, uHTS, H9c2 cells, ATPLite luminescence. H9c2 cardiomyocytes, H2O2 injury protection, 2 h. hit rate 0.63% among 360,000. protection from H2O2 cell death, % at 20 µM;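 active = compounds giving at least 50% protection of heart cells from peroxide-induced death in the single-dose screen, raw or plate-pattern-corrected value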;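 note: 0% = DMSO wells with peroxide and 100% = DMSO wells without peroxide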
Vif inh = HIV Vif self-association inhibitors, primary screen, imaging, HEK293T, single point | HEK293T cells, Vif self-association by quenched fluorescence, 24 h | inhibition, % at 7.49 µM | hit rate 0.35% among 340,000; in the data active = inhibition above about 50%, passing the limit was not always enough
Glyco luc inh = increase of ERlucT glycosylation luciferase signal, primary screen, N-linked glycosylation inhibitor project, D54 ERlucT cells, luminescence, set 2; D54 ERlucT glycosylation luciferase reporter, 24 h; percent of 100 nM tunicamycin response; reporter increase, % at 12.5 µM; hit rate 0.23% among 360,000;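 active = mean luciferase reporter signal, scaled so untreated is 0 and the glycosylation-blocking control 100, at or above a set limit in every replicate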;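 note: luciferase carries N-glycosylation sites so blocking glycosylation raises the light; 0% = median of neutral control wells and 100% = median of 100 nM tunicamycin wells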
aDG glyco conf = alpha-DG glycosylation enhancers, retest, confirmation, single concentration, Pro5-aDG cells. IIH6 AlphaLISA; scaled to LARGE-overexpressing B10 cells as 100%. hit rate 17% among 600. shares compounds with aDG glyco act. activation, % at 10 µM (by protocol);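 active = activation of at least 7% in one or more replicates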;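 note: cells exposed to compound for two days before detection; 0% = DMSO-treated Pro5 cells and 100% = DMSO-treated B10-LARGE cells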
Active calls of the source: *.

COCCNC(=O)C[C@@H]1C[C@@H]2c3cc(NC(=O)C4CCOCC4)ccc3O[C@@H]2[C@H](CO)O1 was read as ARNT TACC3 PPI -13.
Screening COC(=O)[C@@]1(C)[C@H]2C(=O)N(Cc3ccccc3)C(=O)[C@H]2[C@H]2CN=C(SCc3ccc(C#N)cc3)N21 returned ARNT TACC3 PPI -3, aDG glyco act 5.6*, H9c2 protect 10, Vif inh -6, Glyco luc inh -1 and aDG glyco conf 1.
Screening COc1cccc(NC(=O)Nc2ccc3c(c2)OC[C@@H](C)NC[C@H](C)[C@@H](OC)CN(C)C3=O)c1 returned ARNT TACC3 PPI -6.
Screening O=C1SCCN1N=Cc1ccc([N+](=O)[O-])o1 returned ARNT TACC3 PPI -3, aDG glyco act 7.2*, H9c2 protect 9, Vif inh -2, Glyco luc inh 7 and aDG glyco conf 3.5*.
For Cc1nc(NCCc2ccc(S(N)(=O)=O)cc2)c2c(C)c(C)sc2n1 the results were ARNT TACC3 PPI -1, aDG glyco act 8.2*, H9c2 protect -20, Glyco luc inh 4 and aDG glyco conf 2.
c1ccc(-c2nc(N3CCOCC3)c3ccccc3n2)nc1 was read as aDG glyco act 7.0*, H9c2 protect -2, Vif inh -4, Glyco luc inh -1 and aDG glyco conf 3.
CN(C)c1ccc(C(=O)OCC(=O)Nc2ccc(S(N)(=O)=O)cc2)cc1 was read as ARNT TACC3 PPI -2, aDG glyco act 6.0*, H9c2 protect -10, Vif inh 6, Glyco luc inh 1 and aDG glyco conf -1.
O=C(Nc1cnccn1)Nc1cccc(Cl)c1Cl was read as ARNT TACC3 PPI 1, aDG glyco act 0, H9c2 protect -8, Vif inh -1 and Glyco luc inh 5.
For Oc1cccc(C=NCc2ccccc2)c1 the results were ARNT TACC3 PPI 5, aDG glyco act 51*, H9c2 protect -10 and aDG glyco conf -1.
Screening CCOC(=O)c1cc(C#N)c(SCC(N)=O)[nH]c1=O returned ARNT TACC3 PPI 0, aDG glyco act 0, H9c2 protect -1, Vif inh 0 and Glyco luc inh 1.
CC(=O)c1cccc(NC(=O)C2CCCC2)c1 was read as aDG glyco act 0, H9c2 protect 2, Vif inh 3 and Glyco luc inh -1.
`Cc1cccc(NC(=O)Nc2ccc3c(c2)C(=O)N(C)[C@@H]2CC[C@@H](CC(=O)NCc4ccccc4Cl)O[C@@H]2CO3)c1` gave ARNT TACC3 PPI -6.
For FC(F)Oc1ccc(NC(=S)NC23CC4CC(CC(C4)C2)C3)cc1 the results were ARNT TACC3 PPI -3, aDG glyco act 2.0*, H9c2 protect -9, Vif inh -3, Glyco luc inh -7 and aDG glyco conf 0.
`CN1CC(=O)N(CC(=O)Nc2ccc(Cl)c(C(F)(F)F)c2)C1=O` gave ARNT TACC3 PPI 1, aDG glyco act 5.9*, H9c2 protect -1, Vif inh -2, Glyco luc inh 0 and aDG glyco conf 1.
Screening O=C(NCCCN1CCOCC1)C(=O)c1c[nH]c2ccccc12 returned ARNT TACC3 PPI 10, aDG glyco act 0, H9c2 protect 4, Vif inh 37 and Glyco luc inh 0.
For Cc1ccc(OCCCCn2ccnc2C)c(C)c1 the results were ARNT TACC3 PPI 4, aDG glyco act 3.0*, H9c2 protect -12, Vif inh 1, Glyco luc inh -4 and aDG glyco conf -1.
Screening Cc1c(C)n(-c2ccccc2)c2ncnc(NCCCN(C)C)c12 returned ARNT TACC3 PPI -1, aDG glyco act 0, H9c2 protect 5, Vif inh 2 and Glyco luc inh -1.
`Cc1cccc(C)c1OCc1cc(C(=O)N2CCC(c3ccncc3)CC2)no1` gave ARNT TACC3 PPI 5, aDG glyco act 6.2*, H9c2 protect -19, Vif inh -22, Glyco luc inh -7 and aDG glyco conf 1.
O=C(CN1CCOCC1)N1CC[C@@H]2[C@H]1c1cc(-c3ccccc3F)ccc1N[C@@H]2CO was read as ARNT TACC3 PPI 24.
Screening CCC(=O)N[C@H]1C=C[C@@H](CC(=O)NCc2ccc(OC)cc2)O[C@@H]1CO returned ARNT TACC3 PPI -8.
`NC(c1csc(Nc2cc(Oc3ccccc3)ncn2)n1)C1CCCCC1` (configuration not stated) gave aDG glyco act 9.7*, H9c2 protect -8, Vif inh 9, Glyco luc inh -6 and aDG glyco conf 11*.
`COc1cc(NC(=S)N2CCN(S(=O)(=O)c3ccc(F)cc3)CC2)cc(OC)c1` gave ARNT TACC3 PPI -2, aDG glyco act 14*, H9c2 protect -2, Vif inh 11, Glyco luc inh -1 and aDG glyco conf 1.
Screening Cc1ccc(S(=O)(=O)N[C@@H]2C=C[C@H](CC(=O)NCc3ccncn3)O[C@H]2CO)cc1 returned ARNT TACC3 PPI -13.
`O=C(NCC[C@@H]1CC[C@H](NC(=O)C2CCCC2)[C@@H](CO)O1)c1cnccn1` gave ARNT TACC3 PPI 4.
For C[C@H](CO)N1C[C@H](C)[C@H](CN(C)S(=O)(=O)c2cn(C)cn2)Oc2ccc(NS(=O)(=O)c3cn(C)cn3)cc2CC1=O the results were ARNT TACC3 PPI -8.
Screening C[C@@H]1CN([C@@H](C)CO)C(=O)c2cc(C3=CCCCC3)cnc2O[C@@H]1CN(C)C(=O)Cc1cccnc1 returned ARNT TACC3 PPI 0.
For O=C(N[C@H]1CC[C@H](CCn2cc(C3(O)CCCC3)nn2)O[C@H]1CO)C1CCOCC1 the results were ARNT TACC3 PPI -3.
